Data published in PubChem BioAssay (NCATS).
Unmarked numbers belong to inactive results. Results filed as inconclusive are left out. A call without a number means that no potency is given here. Calls of active or inactive are those of the source. Unless noted, the call rests on the fitted dose curve; in most records, active means well fitted curve in the direction sought with a large enough effect; inconclusive means small, poorly fitted or top-dose-only effect, or another doubt; inactive means no such curve, though single readings can be large; an effect the other way counts as inactive or inconclusive.

Key:
[1] = Validation of Assay for Modulators of Lamin A Splicing (AID 1459; active means well fitted curve in the direction sought with a large enough effect in the signal ratio; the % refers to the signal ratio;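 further: cells exposed to compound for two days before reading; ratio rise marks activators and ratio drop marks inhibitors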)
Method in brief: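 S3 HeLa cells stably expressing a lamin A-EGFP splicing minigene and DsRed2 were seeded at 600 cells/well in Opti-MEM with 2% FBS, pin-dosed, and incubated 48 hrs at 37 °C, 5% CO2. Laser-scanning cytometry (488 nm) gave GFP/RFP total intensity ratio.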

[2] = target: DNA repair nuclease/redox regulator APEX1 (Homo sapiens) (UniProt P27695); assay: qHTS Validation Assay for Inhibitors of the Human Apurinic/apyrimidinic Endonuclease 1 (APE1) (AID 1705;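 further: TAMRA fluorescence gain over two minutes as APE1 cuts a quenched THF abasic duplex; series mostly up to about 57 µM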)
Method in brief: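 Human APE1 was preincubated with compound for 15 min at room temperature, then 50 nM (final) THF-abasic double-stranded DNA substrate bearing 5'-TAMRA and 3'-BHQ-2 was added. Incision-driven fluorescence rise (ex 525/em 598 nm) was read kinetically.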

[3] = Counterscreen for APE1 Inhibitors: Fluorescent Dye Displacement Validation Assay (AID 1707)
Method in brief: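 Thiazole Orange (250 nM) bound to 50 nM TAMRA-labelled dsDNA with tetrahydrofuran abasic site; displacement by DNA-binding compounds lowers fluorescence. Buffer 50 mM Tris-HCl pH 7.5, 50 mM NaCl, 2 mM MgCl2, 0.01% Tween-20; endpoint read at 480/540 nm.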

[4] = target: Endonuclease 4 (Escherichia coli (strain K12)) (UniProt P0A6C1); assay: Counterscreen for APE1 Inhibitors: qHTS Validation Assay for Inhibitors of Endonuclease IV (AID 1708)
Method in brief: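 Cleavage of a quenched abasic-site DNA duplex (50 nM, 5'-TAMRA, 3'-BHQ-2) by 2 nM enzyme is followed as fluorescence increase. Compounds are preincubated with enzyme 15 min at room temperature before substrate addition.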

[5] = qHTS for differential inhibitors of proliferation of Plasmodium falciparum line 3D7 (AID 1876); further: potency means the concentration at half of the fitted maximal effect
[6] = target: Ferritin light chain (Equus caballus) (UniProt P02791); assay: qHTS Validation Assay for Identification of Novel General Anesthetics (AID 2323); further: series mostly up to about 77 µM
Method in brief: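 Competitive displacement of profluorescent 1-aminoanthracene (1-AMA, 50% saturated solution in PBS) from 10 uM horse-spleen apoferritin. Compounds incubated 10 min at room temperature; fluorescence read at 380 nm excitation/535 nm emission, normalized to free 1-AMA and complex, fitted with four-parameter Hill equation.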

[7] = target: ATP-dependent DNA helicase Q1 (Homo sapiens) (UniProt P46063); assay: qHTS Validation Assay for Inhibitors of RecQ-Like Dna Helicase 1 (RECQ1) (AID 2353)
Method in brief: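 50 nM RECQ1T1 preincubated 15 min with compound in Tris pH 8.0 buffer with MgCl2, DTT, Tween-20 and 2.5 ug/ml poly(dI-dC); started with 200 nM TAMRA/BHQ-2 forked duplex and 2 mM ATP. Unwinding read as fluorescence (525/598 nm), two reads 2 h apart.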

[8] = Quantitative high throughput screen for delayed death inhibitors of the malarial parasite plastid, 48 hour incubation (AID 488752); further: nearly all actives have a fitted effect of over 65% in size; further: potency means the concentration at half of the fitted maximal effect
Method in brief: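 Erythrocytes infected with P. falciparum carrying an integrated firefly luciferase reporter (2% hematocrit, 0.1% parasitemia final) were exposed to compounds in RPMI 1640/0.5% Albumax for 48 h at 37 C, 5% CO2. Growth inhibition was scored as reduced luminescence.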

[9] = target: M-phase phosphoprotein 8 (Homo sapiens) (UniProt Q99549); assay: qHTS Validation Assay for Inhibitors for MPP8 Chromodomain Interactions with Methylated Histone Tails (AID 488949); further: nearly all actives have a fitted effect of over 55% in size; further: potency means the concentration at half of the fitted maximal effect
Method in brief: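 MPP8 (50 nM) was preincubated with biotinylated H3(1-18)K9me3 peptide (50 nM) in PBS pH 7.4, 0.01% Tween-20 for 30 min at room temperature, then with compounds for 30 min; binding was detected by AlphaScreen.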

[10] = target: Thyrotropin receptor (Homo sapiens) (UniProt P16473); assay: qHTS Assay for Antagonists of the Thyroid Stimulating Hormone Receptor (AID 488980); further: series mostly up to about 58 µM
Method in brief: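 HEK293 cells transfected with human TSHR, suspended in HEPES-buffered HBSS with 70 uM RO 20-1724, were treated with compounds plus TSH at EC80 (4 nM final). cAMP was measured by competitive HTRF (cryptate anti-cAMP antibody, cAMP-d2 acceptor).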

[11] = target: Thyrotropin-releasing hormone receptor (Homo sapiens) (UniProt P34981); assay: qHTS for Small Molecule Agonists and Allosteric Enhancers of Human TRH Receptor: Validation Screen for Agonists (AID 493127;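 active means calcium activation more than 3 SD above the typical response in the agonist read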;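 further: intracellular calcium rise by fluo-8 fluorescence before TRH EC20 addition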); conditions: TRH receptor agonist cell assay; at 2 µM; hits give high values
Method in brief: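 TRHR-expressing cells were plated overnight in serum-containing medium, then loaded with fluo-8 calcium dye at room temperature for 30 min–1.5 h. After a 10 s baseline, compound was pin-transferred and calcium fluorescence (ex 480/em 530) read kinetically for agonist response.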

[12] = target: Galactokinase (Homo sapiens) (UniProt P51570); assay: qHTS Validation Assay for Inhibitors of Human Galactokinase (GALK) (AID 493189)
Method in brief: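 GALK (5 nM) with 35 uM ATP and 100 uM galactose in HEPES pH8.0, MgCl2, NaCl, DTT, BSA; 1 h at room temperature. Residual ATP read by Kinase-Glo Plus luminescence after 10 min.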

[13] = target: Voltage-gated inwardly rectifying potassium channel KCNH2 (Homo sapiens) (UniProt Q12809); assay: qHTS Assay for Small Molecule Inhibitors of the Human hERG Channel Activity (AID 588834);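 further: lower thallium flux fluorescence means stronger hERG block; nearly all actives have a fitted effect of over 50% in size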; further: potency means the concentration at half of the fitted maximal effect
Method in brief: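 U2OS cells transduced with hERG via BacMam (MOI ~100), plated 2000/well, loaded with FluxOR thallium dye, compound ~10 min, then stimulation buffer; fluorescence decrease read kinetically; AC50 from Hill fits.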

[14] = qHTS for differential inhibitors of proliferation of Plasmodium falciparum line Dd2 (AID 1882); conditions: Potency: Plasmodium falciparum Dd2 proliferation inhibition; further: nearly all actives have a fitted effect of over 65% in size; further: potency means the concentration at half of the fitted maximal effect
Method in brief: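 SYBR Green I DNA fluorescence read-out, ex 485/em 535 nm. Signals were normalized to 0.29 uM artemisinin and DMSO wells, then corrected using vehicle-only plates flanking each stack. Parasite growth ran 72 h in erythrocytes before lysis.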

[15] = Validation screen for small molecules that induce DNA re-replication in MCF 10A normal breast cells (AID 463097); further: nearly all actives have a fitted effect of over 60% in size
Method in brief: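 Readout: Hoechst nuclear fluorescence intensity, 405 ex / 500-530 em, by scanning plate imager; re-replication scored as increase in nuclei with elevated DNA content. Cells exposed to compound 48 hr, 37 C, 5% CO2 beforehand.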

[16] = Quantitative high throughput screen for delayed death inhibitors of the malarial parasite plastid, 96 hour incubation (AID 488745); further: nearly all actives have a fitted effect of over 70% in size; further: potency means the concentration at half of the fitted maximal effect
Method in brief: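 P. falciparum carrying an integrated firefly luciferase reporter, grown in erythrocytes (2% hematocrit, 0.1% parasitemia final) in RPMI 1640/0.5% Albumax, was exposed to compound for 96 h (two generations) at 37 C, 5% CO2. Luminescence decrease indicated growth inhibition.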

[17] = target: Transient receptor potential cation channel subfamily V member 1 (Homo sapiens) (UniProt Q8NER1); assay: HTS Assay for Compounds that Act as Enhancers of the Vanilloid Receptor 1 (AID 488979)
Method in brief: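 TRPV1 cells loaded with Fluo-8 calcium dye; compound added and Ca2+ signal (ex 480/em 520 nm) followed 3 min, then capsaicin at EC20 added and read 2 more min to detect enhancement.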

Sequence of Transient receptor potential cation channel subfamily V member 1 (Homo sapiens) (Q8NER1 whole entry, looked up): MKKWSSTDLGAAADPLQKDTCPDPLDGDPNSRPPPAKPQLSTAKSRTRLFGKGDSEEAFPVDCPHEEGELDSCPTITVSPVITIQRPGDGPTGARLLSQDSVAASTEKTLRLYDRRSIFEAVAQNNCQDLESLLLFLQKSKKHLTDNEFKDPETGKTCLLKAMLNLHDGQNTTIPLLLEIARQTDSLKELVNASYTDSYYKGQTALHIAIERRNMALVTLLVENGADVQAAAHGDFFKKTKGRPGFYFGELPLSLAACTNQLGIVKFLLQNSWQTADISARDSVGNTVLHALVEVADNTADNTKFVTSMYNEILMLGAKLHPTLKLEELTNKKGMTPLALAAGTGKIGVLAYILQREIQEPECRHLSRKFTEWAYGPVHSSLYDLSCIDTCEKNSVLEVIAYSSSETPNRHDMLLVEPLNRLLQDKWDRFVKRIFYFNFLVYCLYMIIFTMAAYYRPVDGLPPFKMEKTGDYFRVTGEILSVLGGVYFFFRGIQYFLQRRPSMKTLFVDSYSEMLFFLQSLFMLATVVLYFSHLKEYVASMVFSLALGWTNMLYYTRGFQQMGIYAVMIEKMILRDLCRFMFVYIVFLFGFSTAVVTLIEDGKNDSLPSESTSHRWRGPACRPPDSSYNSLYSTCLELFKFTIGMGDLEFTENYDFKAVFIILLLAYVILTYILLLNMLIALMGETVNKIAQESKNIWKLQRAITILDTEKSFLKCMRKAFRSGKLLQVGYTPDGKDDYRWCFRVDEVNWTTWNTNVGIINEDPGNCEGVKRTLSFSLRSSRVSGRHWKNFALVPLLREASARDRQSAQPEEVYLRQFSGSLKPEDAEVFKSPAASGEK
Sequence of Voltage-gated inwardly rectifying potassium channel KCNH2 (Homo sapiens) (Q12809 whole entry, looked up): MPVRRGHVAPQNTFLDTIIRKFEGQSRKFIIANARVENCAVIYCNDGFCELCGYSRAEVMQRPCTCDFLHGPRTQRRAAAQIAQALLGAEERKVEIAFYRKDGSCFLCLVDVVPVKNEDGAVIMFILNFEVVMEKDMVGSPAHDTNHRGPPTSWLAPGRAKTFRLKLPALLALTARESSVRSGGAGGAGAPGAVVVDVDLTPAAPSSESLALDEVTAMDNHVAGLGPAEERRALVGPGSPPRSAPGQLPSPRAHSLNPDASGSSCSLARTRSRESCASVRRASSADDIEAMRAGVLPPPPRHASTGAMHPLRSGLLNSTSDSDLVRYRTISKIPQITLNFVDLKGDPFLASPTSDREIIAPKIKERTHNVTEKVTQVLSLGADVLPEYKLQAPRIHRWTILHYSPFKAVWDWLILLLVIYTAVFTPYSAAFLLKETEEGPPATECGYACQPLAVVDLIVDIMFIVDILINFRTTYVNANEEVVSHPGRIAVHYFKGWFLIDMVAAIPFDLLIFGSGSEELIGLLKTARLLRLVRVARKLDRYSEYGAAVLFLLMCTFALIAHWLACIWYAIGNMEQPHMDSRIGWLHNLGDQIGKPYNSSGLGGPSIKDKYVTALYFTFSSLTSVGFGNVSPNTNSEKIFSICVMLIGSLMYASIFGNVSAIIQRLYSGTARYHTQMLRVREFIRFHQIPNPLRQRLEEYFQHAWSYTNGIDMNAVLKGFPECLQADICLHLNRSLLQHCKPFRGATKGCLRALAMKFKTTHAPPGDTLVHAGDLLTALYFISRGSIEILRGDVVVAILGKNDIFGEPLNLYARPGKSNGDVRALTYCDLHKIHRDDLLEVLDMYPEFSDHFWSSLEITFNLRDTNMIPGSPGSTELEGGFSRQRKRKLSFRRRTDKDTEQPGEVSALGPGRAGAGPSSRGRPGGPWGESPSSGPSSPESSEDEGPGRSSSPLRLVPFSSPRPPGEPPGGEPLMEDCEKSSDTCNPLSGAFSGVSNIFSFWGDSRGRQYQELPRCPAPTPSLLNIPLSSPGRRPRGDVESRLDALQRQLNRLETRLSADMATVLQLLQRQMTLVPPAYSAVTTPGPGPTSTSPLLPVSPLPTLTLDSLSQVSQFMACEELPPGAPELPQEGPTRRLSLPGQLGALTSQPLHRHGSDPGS
Sequence of ATP-dependent DNA helicase Q1 (Homo sapiens) (P46063 whole entry, looked up): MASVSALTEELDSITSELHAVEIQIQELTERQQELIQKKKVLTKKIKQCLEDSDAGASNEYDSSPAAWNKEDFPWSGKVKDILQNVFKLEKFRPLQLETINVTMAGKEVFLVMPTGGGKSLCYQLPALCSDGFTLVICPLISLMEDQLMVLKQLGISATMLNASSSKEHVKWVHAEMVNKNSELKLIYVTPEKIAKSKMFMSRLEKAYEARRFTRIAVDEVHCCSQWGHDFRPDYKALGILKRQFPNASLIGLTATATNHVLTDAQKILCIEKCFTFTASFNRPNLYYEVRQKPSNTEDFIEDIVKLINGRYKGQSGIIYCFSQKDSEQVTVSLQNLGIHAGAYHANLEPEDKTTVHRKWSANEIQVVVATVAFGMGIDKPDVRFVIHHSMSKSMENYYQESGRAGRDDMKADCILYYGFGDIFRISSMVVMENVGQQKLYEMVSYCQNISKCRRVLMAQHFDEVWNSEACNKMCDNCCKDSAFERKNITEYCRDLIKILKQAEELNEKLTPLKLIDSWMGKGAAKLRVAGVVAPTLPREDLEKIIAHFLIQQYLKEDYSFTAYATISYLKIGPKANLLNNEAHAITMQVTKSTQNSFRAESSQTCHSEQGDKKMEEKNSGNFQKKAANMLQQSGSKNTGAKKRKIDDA
Sequence of Thyrotropin receptor (Homo sapiens) (P16473 whole entry, looked up): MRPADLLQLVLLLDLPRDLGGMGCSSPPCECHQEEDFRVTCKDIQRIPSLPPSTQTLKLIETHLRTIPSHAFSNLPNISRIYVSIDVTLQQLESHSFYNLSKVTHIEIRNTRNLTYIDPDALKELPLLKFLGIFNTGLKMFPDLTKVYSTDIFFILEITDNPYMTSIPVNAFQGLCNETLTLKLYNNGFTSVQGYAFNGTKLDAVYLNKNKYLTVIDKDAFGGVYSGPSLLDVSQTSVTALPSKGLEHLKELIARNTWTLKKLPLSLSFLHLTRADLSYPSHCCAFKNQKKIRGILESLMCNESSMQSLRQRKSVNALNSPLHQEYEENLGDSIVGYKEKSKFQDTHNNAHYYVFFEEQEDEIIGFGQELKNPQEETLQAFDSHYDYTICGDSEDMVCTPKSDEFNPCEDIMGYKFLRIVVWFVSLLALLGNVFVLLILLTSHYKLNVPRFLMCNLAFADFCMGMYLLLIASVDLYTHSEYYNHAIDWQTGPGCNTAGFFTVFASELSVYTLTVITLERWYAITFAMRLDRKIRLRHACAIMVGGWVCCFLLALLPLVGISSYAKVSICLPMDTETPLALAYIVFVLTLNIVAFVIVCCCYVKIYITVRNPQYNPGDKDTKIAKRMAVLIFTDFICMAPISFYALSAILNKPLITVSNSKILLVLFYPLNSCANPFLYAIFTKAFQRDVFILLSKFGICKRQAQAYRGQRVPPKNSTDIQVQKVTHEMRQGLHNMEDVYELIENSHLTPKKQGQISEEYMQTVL
Sequence of Ferritin light chain (Equus caballus) (P02791 2-175 limits assumed): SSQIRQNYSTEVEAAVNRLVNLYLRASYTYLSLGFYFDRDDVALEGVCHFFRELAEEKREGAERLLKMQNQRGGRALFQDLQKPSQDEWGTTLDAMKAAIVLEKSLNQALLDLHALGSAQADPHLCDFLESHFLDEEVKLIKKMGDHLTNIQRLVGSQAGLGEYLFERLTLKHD
Sequence of Galactokinase (Homo sapiens) (P51570 whole entry, looked up): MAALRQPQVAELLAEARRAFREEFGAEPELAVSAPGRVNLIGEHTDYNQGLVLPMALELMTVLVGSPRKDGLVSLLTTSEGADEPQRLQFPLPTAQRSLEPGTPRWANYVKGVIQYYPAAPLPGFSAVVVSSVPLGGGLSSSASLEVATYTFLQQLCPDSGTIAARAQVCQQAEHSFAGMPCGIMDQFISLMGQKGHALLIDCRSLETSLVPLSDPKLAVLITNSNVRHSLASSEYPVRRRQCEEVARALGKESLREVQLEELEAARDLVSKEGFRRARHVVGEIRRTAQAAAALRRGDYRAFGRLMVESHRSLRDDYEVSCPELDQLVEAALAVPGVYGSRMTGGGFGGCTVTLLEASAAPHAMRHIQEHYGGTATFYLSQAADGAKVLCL
Sequence of Thyrotropin-releasing hormone receptor (Homo sapiens) (P34981 whole entry, looked up): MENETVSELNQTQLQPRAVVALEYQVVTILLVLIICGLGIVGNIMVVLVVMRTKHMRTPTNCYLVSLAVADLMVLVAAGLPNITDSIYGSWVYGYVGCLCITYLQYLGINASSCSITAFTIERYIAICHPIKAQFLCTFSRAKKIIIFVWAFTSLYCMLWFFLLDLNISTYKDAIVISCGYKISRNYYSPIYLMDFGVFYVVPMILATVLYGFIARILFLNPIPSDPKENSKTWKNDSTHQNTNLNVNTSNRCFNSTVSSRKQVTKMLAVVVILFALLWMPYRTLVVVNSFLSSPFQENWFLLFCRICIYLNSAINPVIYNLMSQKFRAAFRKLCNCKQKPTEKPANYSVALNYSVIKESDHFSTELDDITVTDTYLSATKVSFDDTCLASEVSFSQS
Sequence of DNA repair nuclease/redox regulator APEX1 (Homo sapiens) (P27695 whole entry, looked up): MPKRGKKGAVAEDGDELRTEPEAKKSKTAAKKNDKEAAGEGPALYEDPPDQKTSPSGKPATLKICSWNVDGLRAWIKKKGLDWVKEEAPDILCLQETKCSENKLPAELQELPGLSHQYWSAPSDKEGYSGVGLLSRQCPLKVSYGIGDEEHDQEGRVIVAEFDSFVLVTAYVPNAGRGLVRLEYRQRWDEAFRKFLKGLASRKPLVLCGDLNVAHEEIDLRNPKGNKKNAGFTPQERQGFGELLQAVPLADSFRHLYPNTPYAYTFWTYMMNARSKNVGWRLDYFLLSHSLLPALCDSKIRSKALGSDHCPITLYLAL

SMILES | outcome [1] | Potency [2] | Potency [3] | outcome [4] | Potency [5] | outcome [6] | Potency [7] | Potency [8] | Potency [9] | outcome [10] | activation [11] | outcome [12] | Potency [13] | Potency [14] | outcome [15] | Potency [16] | outcome [17]
NCCCCNS(=O)(=O)c1cccc2c(Cl)cccc12 | inactive | inactive | inactive | inactive | 8.91 µM (active) | inactive | inactive | 14.7 µM (active) | inactive | inactive | 0.5% | inactive | 4.47 µM (active) |  |  |  | 
Nc1ncnc2c1ncn2[C@@H]1O[C@H](CO)[C@H](O)[C@H]1O | inactive | inactive | inactive | inactive | inactive | inactive | inactive | inactive | inactive | inactive | 1.5% | inactive |  | inactive | inactive | inactive | inactive
CC(=O)NCCc1ccc(O)c(O)c1 | inactive | inactive | inactive | inactive |  | inactive | inactive | inactive |  | inactive | 0.75% | inactive | inactive | inactive | inactive | inactive | inactive
C[C@H](Cc1ccccc1)Nc1ncnc2c1ncn2[C@@H]1O[C@H](CO)[C@H](O)[C@H]1O | inactive | inactive | inactive | inactive | inactive | inactive | inactive |  | inactive | inactive | -2.69% | inactive | inactive | inactive | inactive | inactive | inactive
CNc1ncnc2c1ncn2[C@@H]1O[C@H](CO)[C@H](O)[C@H]1O | inactive | inactive | inactive | inactive | inactive | inactive | inactive |  | inactive | inactive | 1.06% | inactive | inactive | inactive |  |  | inactive
CN(C)C1C(=O)C(C(N)=O)=C(O)[C@@]2(O)C(=O)C3=C(O)c4c(O)ccc(Cl)c4[C@@H](O)C3C[C@@H]12 (stereo not given in full) | inactive | inactive | inactive |  | 0.794 µM (active) | inactive | inactive | 6.57 µM (active) | inactive | inactive | 1.62% | inactive | inactive |  |  | 0.738 µM (active) | inactive
COC(=O)c1c(-c2cc(OC)c(OC)c(OC)c2)c2ccc(OCc3ccccn3)cc2c(=O)n1-c1ccc(N)cc1 | inactive | inactive | inactive |  | 3.98 µM (active) | inactive | inactive | 9.28 µM (active) | 28.2 µM (active) | inactive | -4% | inactive |  | 2 µM (active) | inactive | 7.38 µM (active) | inactive
CSc1nc(N)c2ncn([C@@H]3O[C@H](COP(=O)(O)OP(=O)(O)OP(=O)(O)O)[C@H](O)[C@H]3O)c2n1 | inactive | inactive | inactive | inactive |  | inactive | inactive | inactive | inactive | inactive | 24.8% | inactive | inactive | inactive | inactive | inactive | inactive
CCSC(N)=Nc1ccc(C(F)(F)F)cc1 | inactive | inactive | inactive | inactive | inactive |  | inactive | inactive | inactive | inactive | -5.5% | inactive | inactive | inactive | inactive | inactive | inactive
